# Screening results as filed in PubChem.
# Rce1 inh = yeast Ras-converting enzyme inhibition; Q03530; yeast membranes, quenched prenylated peptide cleavage fluorescence; calls only; 290,000 tested, 0.27% active; AID 2563;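 active = fall in fluorescence gain of 50% or more versus controls, with final raw signal at or below 3038400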;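 note: plate controls were neutral control wells for no effect and wells lacking membranes for full effect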
# PfM18AAP inh = blocks P. falciparum M18 aspartyl aminopeptidase | recombinant PfM18AAP, H-Glu-NHMec fluorogenic cleavage | 290,000 tested, 1.2% active | inhibition, % at 7.35 µM | AID 1822;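 active = inhibition above the campaign mean inhibition over all tested compounds plus 3 SD, cut at about 28% in these data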;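 note: 0% = plate median of test compound wells and 100% = 2 mM ZnCl2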
# DNA FID counter = fluorescent intercalator displacement, NS3 helicase counter-screen. inhibition, % at 7.9 µM. 290,000 tested, 0.17% active. DNA fluorescent intercalator displacement, fluorescence. AID 1845; in the data active = inhibition above about 37%;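 note: 0% = vehicle and 100% = reference compound; higher means more ethidium bromide displaced from hairpin DNA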
# Kir21 inh = inhibitors of mouse Kir2.1 inward-rectifier potassium channel; HEK293-Kir2.1, FluxOR thallium flux fluorescence; hits give low values; 310,000 tested, 0.85% active; B-score at 10 µM; AID 1672; P35561;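 active = fluorescence ratio B-score at or below minus 3 SD of library scores, with starting-brightness B-score within 2 SD, cut at about -4.2 in these data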;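 note: channel flux triggered by added potassium and thallium sulfate stimulus; B-score of peak minus minimum fluorescence over baseline after thallium stimulus; more negative B-score means stronger Kir2.1 block with less thallium influx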
# Target sequence (P35561 whole entry, looked up): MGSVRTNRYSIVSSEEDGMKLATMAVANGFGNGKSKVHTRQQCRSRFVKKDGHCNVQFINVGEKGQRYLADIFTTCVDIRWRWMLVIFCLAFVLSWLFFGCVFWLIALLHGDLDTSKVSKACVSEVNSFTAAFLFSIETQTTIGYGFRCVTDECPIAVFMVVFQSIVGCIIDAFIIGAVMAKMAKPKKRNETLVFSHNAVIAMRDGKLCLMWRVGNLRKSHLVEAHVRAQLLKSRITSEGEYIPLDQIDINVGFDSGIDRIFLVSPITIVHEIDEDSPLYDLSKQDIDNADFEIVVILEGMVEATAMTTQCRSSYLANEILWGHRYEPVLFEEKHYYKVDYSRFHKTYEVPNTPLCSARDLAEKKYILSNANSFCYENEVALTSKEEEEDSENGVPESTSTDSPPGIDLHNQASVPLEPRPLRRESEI
# An asterisk follows results filed as active; i = inactive; x = no result shown; + = active, no number. Hits are enriched below; roughly 2.3% of the tested compounds scored in any of these assays.
SMILES,Rce1 inh,PfM18AAP inh,DNA FID counter,Kir21 inh
CC1(C)CC(=O)C=C(C(=O)N2CCCC(C(=O)c3cccc(C(F)(F)F)c3)C2)O1 (configuration not stated),i,-2,-36,-1.7
COc1c(O)cc2oc(-c3ccc(O)cc3)cc(=O)c2c1O,i,x,x,0.5
Cn1c(SCC(=O)N2CCCc3ccccc32)nc2cccnc21,i,16,-9,-0.98
Oc1ccccc1CNCC12CC3CC(CC(C3)C1)C2,i,4,3,-1.1
CN(C)c1ncc(/C=C2/C(=O)NC(=S)N(C3CCCCC3)C2=O)cn1,x,-2,-13,x
CC(OC(=O)CCCOc1ccccc1)C(=O)NC(N)=O (configuration not stated),i,-3,-1,-0.34
COc1ccc(S(=O)(=O)NCC2CCCO2)cc1NC(=O)c1ccccc1F (configuration not stated),+,-2,-23,-0.51
Nc1ccc(Cc2ccc(N)c(C(=O)O)c2)cc1C(=O)O,+,-4,-2,-0.97
c1ccc(N2CCN(C3CC4CCC3C4)CC2)cc1 (configuration not stated),i,4,1,1.4
CC1CN(Cc2ccccc2)c2ccccc2NC1=S (configuration not stated),i,1,-5,-4.2*
COc1ccccc1OCCSc1nc2ccccc2n1CCO,i,-1,-12,-4.3*
COc1cc2oc(-c3ccc(O)cc3)cc(=O)c2c(OC)c1O,i,33*,-14,0.81
O=C1CSC(c2ccccc2[N+](=O)[O-])N1c1ccccc1 (configuration not stated),i,7,-14,-4.5*
Cn1c(-c2ccc3c(c2)OCO3)cnc1NCc1ccccc1Cl,i,-6,8,-4.3*
CCOC(=O)C(=NC(C)CC)NNc1ccc(Br)cc1 (configuration not stated),i,30*,-10,-0.7
Cc1ccc(NC(=O)CCNC(=O)c2ccc(Br)cc2)nc1,i,1,-16,-0.13
COc1ccc2c(C(=O)c3ccc(Cl)cc3)n(CCCC(N)=O)[n+]([O-])c2c1,i,x,x,0.48
CC1CCN(CCOCCOc2ccccc2-c2ccccc2)CC1,i,-2,13,-5.5*
O=C(CSc1nnc(-c2cccnc2)o1)Nc1ccccc1F,i,x,x,0.39
CC(Cc1ccc(O)c(O)c1)C(C)Cc1ccc(O)c(O)c1 (configuration not stated),i,x,x,-11*
CCOC(=O)/C(C#N)=C1\CCCN1CC(N)=S,x,31*,0,0.53
Cc1ccc2nc(-c3ccc(NC(=S)NC4CC(C)(C)NC(C)(C)C4)cc3)sc2c1,i,2,29,-5.1*
Fc1cccc(/C=N/Nc2ccc(Cl)nn2)c1,i,9,-8,0.75
COCCCNC(=O)C1CCN(C(=O)c2oc3cc4sc(N(C)C)nc4cc3c2C)CC1,i,-3,-50,1.2
Cc1ccc(-n2nc3c(=O)n(C(C)C(=O)NCc4ccc(Cl)cc4)nc(C)c3c2C)cc1 (configuration not stated),i,2,-55,0.2
SMILES,Rce1 inh,PfM18AAP inh,DNA FID counter,Kir21 inh
CN(C)CCNc1ncnc2oc(-c3ccccc3)c(-c3ccccc3)c12,+,1,15,-4.7*
O=[N+]([O-])c1ccc(-c2cnc(SCc3ccccc3Cl)[nH]2)cc1,i,8,9,0.3
CC1CCCCC1N(C)C1CCN(C(=O)CNC(=O)/C=C/c2cccc(Cl)c2)CC1 (configuration not stated),i,-34,17,1.5
CC[n+]1c(/C=C(\C)OC)sc2ccccc21,x,23,7,x
CCCCOc1ccc2ccccc2c1C=O,i,-14,4,-0.47
Cc1nnc(N/N=C/c2ccc([N+](=O)[O-])cc2)n1N,i,15,-1,0.02
COc1ccc(C2/C=C\CN(C(=O)c3ccc(C)cc3)[C@H](Cc3ccccc3)C(=O)N2Cc2ccc(F)cc2)cc1 (some centres not stated),+,x,x,-0.13
COc1cc2c(=O)n(CC3CCCO3)c(=O)n(CC(=O)Nc3ccccc3)c2cc1OC (configuration not stated),i,1,-21,0.36
CCOC(=O)c1cc(NC(=O)CNCC(c2ccccc2)N(C)C)cc(C(=O)OCC)c1 (configuration not stated),i,16,38*,-1.9
CCOc1cc(/C=N/NC(=O)c2ccc(N(C)S(=O)(=O)c3ccccc3)cc2)ccc1OC,i,-8,-33,-0.89
Cc1cc(-c2nnc(CCC(=O)NC(C)(C)C34CC5CC(CC(C5)C3)C4)o2)no1,i,2,-36,-1.7
